# Measured values from the supplement of paper PMC11417369.
# In all, about 25,000 sequences were measured (“ln(normalized median fluorescence intensity)”: median about 6.7, highest 2% from about 10 on). This is one part of a sample in which the highest values are shown more often than they occur.
# Tested on: PfHDP1 homeodomain (GST-tagged)
# Assay: gcPBM binding intensity (ln(normalized median fluorescence intensity)); higher = stronger DNA binding
# Method in brief: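 The highest Masliner-normalised natural-log median intensity across replicate spots of either probe orientation is reported as binding intensity. GST-tagged P. falciparum DNA-binding domains expressed in E. coli were applied for 1 h to an Agilent 4 × 180k array of primer-extended double-stranded 36-bp intergenic genomic probes plus negative controls, and bound protein was detected with Alexa488 anti-GST antibody and scanned at 488 nm.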
row,Sequence,gcPBM binding intensity (ln)
1,ACTACGTGTCAAAAATATTAATTACAAATGAATAAA [GTGCAC_negctrl_site248],6.08
2,TAATGTTGAGAATTTTGTACATATAGATCAATTTAT [XGTACX_site5426],6.33
3,ACATTAAAAAATTGTTTGCACTATATAAAATATTAA [GTGCAC_site9728],8.82
4,AAATAATTTATATATTGTACAAATATTAAATGCGAA [XGTACX_site3390],7.16
5,GAGGTACATTAATTAGTGCATTAAAATTTTTATCCT,9.85
6,TATATATTTTTATGCACACACAAAGAAAATTTTCCT [CACACA_site2863],10.8
7,ATATATATTATTTCTACACACATATATATAATATGT [CACACA_site3374],6.9
8,ATATTACACATATATGCACACATTGTAGTTATTTAT [CACACA_site8843],8.92
9,AAAAAAATCTCCAGTGTGCACAATCACATAATATAT [GTGCAC_site9833],10.8
10,TAGGTACATAAATTGGTGCAAAGTGTACATATATAT,10.8
11,ATTATGCACCAACACACACACACACCCCTAAAAAAT [CACACA_site2568],11.5
12,GTTTATGTATTATTATGTACGTATCATAATATATAT [XGTACX_site2385],6.87
13,TATATTTATGTATATGTGCACATAAATTTAAGAATG [GTGCAC_site9512],10.9
14,TATTTATTTTTTTGCACACATATTTTACATTTTAAT [CACACA_site3181],10.8
15,TTTTTCTTAAAAAATTGTACACATATATATATATAT [XGTACX_site542],9.21
16,ATTTTACATATTTGCACACATATATTTAAATACATA [CACACA_site4627],10.8
17,TAATATAATATATGCACACAAATATGTATTTATGTG [CACACA_site5210],10.1
18,TGTATAAAAGTTTATACACACATTTGATATATTTCA [CACACA_site6606],6.58
19,TATGAAAAAATATATACACACATAATAAAGGTATAT [CACACA_site3737],6.42

row,Sequence,gcPBM binding intensity (ln)
1,AACCATAAATAATTATGTACTAAAAAAAATATATAT [XGTACX_site3415],6.7
2,AATATAATATAATGCACACATAAAAAAAAAAAAATC [CACACA_site1303],10.6
3,TTTTTTTATATTTTTAGTACACATTGGTATATATAT [XGTACX_site4114],6.77
4,AAAGTAAATTTAAGCACACACAACGAATTTTTATAC [CACACA_site1959],6.84
5,TTTTTTTTTTATTTTGCACACTTCTAATTTAGTTCT [CACACA_site5828],10.7
6,TTGTACATCTTTTGCACACGTAATGTTATTAAAATA [CACACA_site4827],10.7
7,TATGTGTGCAAAAACTGTACACATTAAAGGTATATA [XGTACX_site7627],10.3
8,AAAAAAATTAATGTGTGTACTTAGATATAATGTTTA [XGTACX_site8862],6.43
9,ATCTTATATATACGTTGTACTACAGGATATGTCATA [XGTACX_site5734],6.63
10,TATAAATTTGTTGTTGCATGCAGTATACCAAAAAAA [TGCATGCA_site445],7.18
11,TTCTTTATTATATGCACACGTACATATAATATATAT [CACACA_site2018],9.96
12,TGATTCTAACTTATGGTGCAACATTATGGACACCGT,10.5
13,CATATAAAAATGTGCACACACACACCCATATATATT [CACACA_site1526],10.5
14,AGGCCTTTTAGTATTTCACACACGTAAATGTGTATA [CACACA_site8284],6.43
15,TATGTTCCTTTTTGTTGTACTGAAAAATTATGTTCA [XGTACX_site3981],6.61
16,ATGTAGAAGTAATGCACACATATGTATATATATATA [CACACA_site2494],10.5
17,CCTCTTAATATGTGCACACTAAATTATAACATAATT [CACACA_site3259],11.3
18,ATATAAACACTGAATGCATGCACATATATATATATA [TGCATGCA_site940],9.37
19,AAAATTAGATTATGCACACACACTTAAAAATAATAA [CACACA_site1975],10.1

row,Sequence,gcPBM binding intensity (ln)
1,TATAATTATTTTTTCACACATATGTATTTATATATA [CACACA_site4205],7.05
2,ATAGAAATATTATATTGTACGAACAGTTATTAACAA [XGTACX_site2137],6.56
3,TAAAAAATTAATAAAGTGCATAAATATTACAATATT,7.68
4,TATATATATATATATTGTACTTTATTTTATATATTC [XGTACX_site5697],9.11
5,TGTTTGTAATTATGTATGCACTTTTTTGTATGTGTG [GTGCAC_site9668],7.52
6,TTTTATCTTTTTTTATTTTAATGTATTATTTTTATG [XGTACX_negctrl_site24],6.61
7,TAAGTGCATGAGATATGTACATATATAAAATATATA [XGTACX_site3294],9.2
8,CGCGAACATACATACACACACATATTTATATAGGTA [CACACA_site6241],6.69
9,AGTAGTCTGGAGAAGAGTACATAGTATCTGGTAGCT [XGTACX_site2017],6.4
10,TTATAAAGAAAAAATTGCTTTAAAAGAAAGATTACA [CACACA_negctrl_site960],5.87
11,GAGAAATGGGGACACACACACATATTATATATATAT [CACACA_site4943],8.53
12,CTCTTCTATATATAAGCATGCATTCATAATAATTTA [TGCATGCA_site679],7.04
13,TATTTTATATGAGGCACACAAATTTTAATTGTTATT [CACACA_site725],5.99
14,TTTTTTTTTTTTTTTGCACACTATATTTAATATAAG [CACACA_site2444],9.31
15,TACTTAATTATAAGGACATGCACAAAAGGAATTATT [TGCATGCA_site468],8.01
16,TATTATAATATTTATACACACATAATTTTGATAAAT [CACACA_site583],6.45
17,AAATAAAAGGTTGAGAGTACATTTTTGTGTATGTAT [XGTACX_site5547],6.49
18,TTTGAAAAGTTGAAATGTACACATTTACACATATTT [XGTACX_site1641],6.24
19,AACCATTTTAAATATGCACACAGATGCACTAACACA [CACACA_site8565],10.5
